Assay in all cases: NCI-60 one-dose screen, 48 h (100 = growth as untreated, 0 = no growth, -100 = all killed)
Assay [1] concerns SK-MEL-2 melanoma. To be noted: 10 µM unless noted.
The subject of assay [2] is EKVX NSCLC. The following applies: 10 µM unless noted.
The test system of assay [3] is SN12C renal. To be noted: 10 µM unless noted.
Assay [4] has as its system UO-31 renal. The following applies: 10 µM unless noted.
For assay [5], the system named is ACHN renal. To be noted: 10 µM unless noted.
Assay [6] concerns CAKI-1 renal. The following applies: 10 µM unless noted.
The subject of assay [7] is A498 renal. The following applies: 10 µM.
Assay [8] deals with HL-60(TB) leukemia. The following applies: 10 µM unless noted.
Assay [9] has as its system CCRF-CEM leukemia. To be noted: 10 µM unless noted.
Assay [10] concerns TK-10 renal. To be noted: 10 µM unless noted.

The panel holds about 83,000 compounds, 20% with a hit somewhere; the sample as a whole holds those more often.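 Growth was measured after 48 h exposure to one concentration of compound in 96-well plates. Values under 10 count as active.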 Unmarked numbers belong to inactive results. Activity calls are given as the source filed them.

On to `CCOc1ccc(/C=C/[N+](=O)[O-])cc1`, for which the growth in assay [1] was 101%; in [2], 93.7%; in [3], 94.5%; in [4], 71.1%; in [5], 96.3%; in assay [6], 101%. Also, the values for the growth in assay [7], in assay [8] and in assay [9] were 78.1%, 105% and 90.6%, respectively.
For the molecule `C=CCCCCCCCCC(=O)[O-].C=CCCCCCCCCC(=O)[O-].[Zn+2]`, the growth in assay [1] was 111%; in assay [2], 98.7%; in [3] it was 101%; in assay [10] it was 115%; in [5], 101%; in assay [6], 90%. The growth in [7] was 92.7%; in [8], 95.1%; in assay [9] it was 104%.
Consider `O=C(Nc1ccc([As]=[As]c2ccc(NC(=O)c3ccccc3)cc2)cc1)c1ccccc1` (centres undefined), for which the growth in assay [1] was -81.4% (active); in assay [2] it was -69.1% (active); in assay [4], -96.7% (active); in assay [10], -98.4% (active); in [5], -92.4% (active); in [6], -80.2% (active). In addition, the growth is -97.5% (active) in assay [7] and -53.9% (active) in assay [8].
As for `Clc1ccc(CSC(Cn2ccnc2)c2ccc(Cl)cc2Cl)cc1` (centres undefined), the growth in assay [1] was 34.1%; in assay [2], 31.7%; in assay [3], 38.5%; in assay [4], 4.12% (active); in [10], 32.3%; in assay [7], 49.2%. Besides, the growth in [9] was 20%.
Consider `COC(=O)[C@@H](C)C[C@H](Cc1ccccc1)NC(=O)c1csc([C@@H](C[C@H](C(C)C)N(C)C(=O)[C@@H](NC(=O)[C@H]2CCCN2C)C2CC2)OC(C)=O)n1`, for which the growth was 35.8% in assay [1]; 31.1% in assay [2]; 25.2% in assay [3]; 48.2% in assay [4]; 12.7% in assay [6]; -0.976% (active) in [7]. The growth was -36.8% (active) in [8] and 6.07% (active) in assay [9].
`COC(=O)[C@@H](C)C[C@H](Cc1ccccc1)NC(=O)c1csc([C@@H](C[C@H](C(C)C)N(C)C(=O)C2(NC(=O)[C@H]3CCCCN3C)CCC2)OC(C)=O)n1`: the growth in assay [1] is 29.5%; in assay [2], 31.7%; in assay [3], 29.8%; in [4], 43.3%; in [5], 28.8%; in assay [6] it was 27.7%. Also, the growth in assay [7] is -2.79% (active); in assay [8], -51.8% (active); in assay [9] it was 10% (active).
For `CC[C@H](C)[C@H](NC(=O)N[C@@H](C)c1ccccc1)C(=O)N(C)[C@H](C[C@@H](OC(C)=O)c1nc(C(=O)N[C@@H](Cc2ccccc2)C[C@H](C)C(=O)OC)cs1)C(C)C`, the growth in [1] is -14.9% (active); in assay [2], 36.7%; in [3] it was 39.9%; in assay [4], 28.5%; in assay [5], 21.5%; in [7] it was -4.53% (active). The growth in assay [8] was -16.9% (active).
Turning to `CCCC(C)C1(CC)C(=O)NC(=O)N(C)C1=O` (centres undefined), the growth in [1] is 85.4%; in assay [2], 105%; in assay [4], 82.3%; in assay [10], 92.6%; in [5], 107%; in [6], 95.7%. Further, the growth in assay [7] is 91.8%; in [8] it was 94.8%; in assay [9], 93.9%.
With `COC(=O)[C@H](Cc1ccccc1)NC(=O)c1csc([C@@H](C[C@H](C(C)C)N(C)C(=O)[C@@H](NC(=O)[C@H]2CCCN2C)C2CC2)OC(C)=O)n1`, the growth in assay [1] is 31.2%; in assay [2], 33.4%; in [3] it was 33%; in [4], 41.1%; in assay [5], 39.9%; in assay [6], 36.8%. Besides, the values for the growth in assay [7] and in assay [9] were 13.5% and 4.07% (active), respectively.

(Values after PubChem BioAssay (NCI).)
